Data as given in PubChem BioAssay AID1159580 (chemical genetic matrix, 2015).
Values joined by “and” are separate entries in the source; they are usually repeats but may differ in a detail not shown here. Equal entries are not always repeated. The campaign covered roughly 5,500 compounds. About 2,000 (36%) were called active. Roughly 18% stayed inconclusive and do not appear here. Cut-off read from the data, not from the text of the source: active = normalized growth mostly below about 0.91 (no sharp cut-off); inconclusive = no clear call, values can overlap the other calls; inactive = mostly above about 0.92. Some of the results follow.

Test: chemical genetic growth profiling, strain panel (AID 1159580);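 note: tested at 20 µM; growth read once vehicle control cultures reached saturation at 30 °C; 1 = growth at the plate median or of vehicle wells; lower values mean less growth of the strain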
Details: S. cerevisiae deletion strains, growth OD

Measured: normalized growth

Cc1cc(C(C)(C)C)c(O)c(C)c1CC1=NCCN1
inactive: locus YAL013W, strain DEP1, stronger effect = lower value 0.986 and 1.02 | locus YAL021C, strain ccr4, stronger effect = lower value 1.01 | locus YAL026C, strain drs2, stronger effect = lower value 1 | locus YAL030W, strain snc1, stronger effect = lower value 1.01 | locus YAL040C, strain CLN3, stronger effect = lower value 1.01 | locus YBL061C, strain skt5, stronger effect = lower value 1.02 | locus YBR009C, strain hhf1, stronger effect = lower value 1.01 | locus YBR021W, strain FUR4, stronger effect = lower value 1 | locus YBR023C, strain chs3, stronger effect = lower value 1.02 | locus YBR171W, strain sec66, stronger effect = lower value 1.02 | locus YBR229C, strain ROT2, stronger effect = lower value 1 | locus YBR231C, strain swc5, stronger effect = lower value 0.998 | locus YBR279W, strain paf1, stronger effect = lower value 0.993 | locus YCL011C, strain gbp2, stronger effect = lower value 1.01 | locus YCL016C, strain dcc1, stronger effect = lower value 1.02 | locus YCL029C, strain bik1, stronger effect = lower value 1.02 | locus YCL061C, strain MRC1 (second series), stronger effect = lower value 1 | locus YCL061C, strain MRC1, stronger effect = lower value 1.01 | locus YCL069W, strain vba3, stronger effect = lower value 1 | locus YCR088W, strain abp1, stronger effect = lower value 1 | locus YDL005C, strain med2, stronger effect = lower value 0.998 | locus YDL035C, strain GPR1, stronger effect = lower value 1 | locus YDL040C, strain nat1, stronger effect = lower value 1 | locus YDL074C, strain BRE1, stronger effect = lower value 0.98 | locus YDL101C, strain DUN1, stronger effect = lower value 1 | locus YDL134C, strain PPH21, stronger effect = lower value 0.997 | locus YDL185W, strain tfp1, stronger effect = lower value 1.01 | locus YDL192W, strain arf1, stronger effect = lower value 1.02 | locus YDR001C, strain nth1, stronger effect = lower value 0.993 | locus YDR069C, strain doa4, stronger effect = lower value 1.01 | locus YDR101C, strain arx1, stronger effect = lower value 0.993 | locus YDR137W, strain rgp1, stronger effect = lower value 1.06 | locus YDR150W, strain NUM1, stronger effect = lower value 1 | locus YDR159W, strain sac3, stronger effect = lower value 0.991 | locus YDR162C, strain NBP2, stronger effect = lower value 0.991 | locus YDR195W, strain ref2 0.99 | locus YDR297W, strain sur2, stronger effect = lower value 1 | locus YDR318W, strain mcm21, stronger effect = lower value 1.01 | locus YDR334W, strain swr1, stronger effect = lower value 1.01 | locus YDR335W, strain msn5, stronger effect = lower value 1 | locus YDR363W, strain ESC2, stronger effect = lower value 1.01 | locus YDR388W, stronger effect = lower value 1 | locus YDR392W, strain spt3, stronger effect = lower value 0.954 | locus YDR502C, strain sam2, stronger effect = lower value 1 | locus YEL003W, strain gim4, stronger effect = lower value 0.981 | locus YEL037C, strain rad23, stronger effect = lower value 1 | locus YEL061C, strain CIN8 (second series), stronger effect = lower value 0.998 | locus YEL061C, strain CIN8, stronger effect = lower value 0.997 | locus YER002W, strain NOP16, stronger effect = lower value 0.998 | locus YER015W, strain faa2, stronger effect = lower value 0.998 | locus YER016W, strain bim1, stronger effect = lower value 1 | locus YER110C, stronger effect = lower value 1.02 | locus YER111C, strain swi4, stronger effect = lower value 1 | locus YER155C, strain BEM2 (second series), stronger effect = lower value 0.991 | locus YER155C, strain BEM2, stronger effect = lower value 0.996 | locus YER167W, strain BCK2, stronger effect = lower value 0.998 | locus YFR010W, strain ubp6, stronger effect = lower value 0.999 | locus YGL078C, strain dbp3, stronger effect = lower value 1.01 | locus YGL086W, strain mad1, stronger effect = lower value 1 | locus YGL167C, strain pmr1, stronger effect = lower value 1 | locus YGL173C, strain kem1, stronger effect = lower value 1.01 | locus YGL227W, strain vid30, stronger effect = lower value 1 | locus YGL240W, strain doc1, stronger effect = lower value 0.992 | locus YGL248W, strain PDE1, stronger effect = lower value 1 | locus YGL253W, strain hxk2, stronger effect = lower value 1.01 | locus YGR078C, strain PAC10, stronger effect = lower value 1 and 0.998 | locus YGR135W, strain pre9, stronger effect = lower value 1.01 | locus YGR229C, strain SMI1, stronger effect = lower value 1.01 | locus YGR252W, strain gcn5, stronger effect = lower value 0.967 | locus YHR013C, strain ard1, stronger effect = lower value 1.01 | locus YHR027C, strain rpn1, stronger effect = lower value 1.02 | locus YHR030C, strain SLT2, stronger effect = lower value 0.998 and 0.968 | locus YHR079C, strain IRE1 (second series), stronger effect = lower value 1.01 | locus YHR079C, strain IRE1, stronger effect = lower value 0.977 | locus YHR094C, strain hxt1, stronger effect = lower value 0.994 | locus YHR129C, strain ARP1, stronger effect = lower value 1.01 | locus YHR142W, strain chs7, stronger effect = lower value 0.997 | locus YHR200W, strain rpn10, stronger effect = lower value 0.994 | locus YIL066C, strain RNR3, stronger effect = lower value 1 | locus YIL073C, strain SPO22, stronger effect = lower value 1.04 | locus YIL125W, strain kgd1, stronger effect = lower value 1 | locus YIR030C, strain dcg1, stronger effect = lower value 1.01 | locus YJL092W, strain hpr5, stronger effect = lower value 1.01 | locus YJL095W, strain BCK1 (second series), stronger effect = lower value 1.01 | locus YJL095W, strain BCK1, stronger effect = lower value 1 and 0.981 | locus YJL115W, strain asf1, stronger effect = lower value 1 | locus YJL129C, strain trk1, stronger effect = lower value 0.993 | locus YJL134W, strain LCB3, stronger effect = lower value 0.997 | locus YJL154C, strain vps35, stronger effect = lower value 1 | locus YJL164C, strain tpk1, stronger effect = lower value 1 | locus YJL166W, strain qcr8, stronger effect = lower value 1.01 | locus YJL168C, strain set2, stronger effect = lower value 1.01 | locus YJL187C, strain SWE1 (second series), stronger effect = lower value 1 | locus YJL187C, strain SWE1, stronger effect = lower value 1 | locus YJR043C, strain POL32, stronger effect = lower value 0.982
